According to PMC7862700, “An all-to-all approach to the identification of sequence-specific readers for epigenetic DNA modifications on cytosine”:

What was measured:
Experiment in all cases: DAPPL (digital affinity profiling via proximity ligation, sequencing); 10 mM Tris-HCl pH 7.5, 50 mM NaCl, 1 mM DTT, 4% glycerol, room temperature, 30 min; GST-TFs on glutathione beads, 16-mer random dsDNA library, 0.1% formaldehyde crosslink after washing; high values mean tight binding
Conditions in all cases: protein: recombinant; tags: N-terminal GST; dsDNA, one strand shown
[1] = target: T1, ELK1 (Homo sapiens, UniProt P19419 1-428)
T1 sequence: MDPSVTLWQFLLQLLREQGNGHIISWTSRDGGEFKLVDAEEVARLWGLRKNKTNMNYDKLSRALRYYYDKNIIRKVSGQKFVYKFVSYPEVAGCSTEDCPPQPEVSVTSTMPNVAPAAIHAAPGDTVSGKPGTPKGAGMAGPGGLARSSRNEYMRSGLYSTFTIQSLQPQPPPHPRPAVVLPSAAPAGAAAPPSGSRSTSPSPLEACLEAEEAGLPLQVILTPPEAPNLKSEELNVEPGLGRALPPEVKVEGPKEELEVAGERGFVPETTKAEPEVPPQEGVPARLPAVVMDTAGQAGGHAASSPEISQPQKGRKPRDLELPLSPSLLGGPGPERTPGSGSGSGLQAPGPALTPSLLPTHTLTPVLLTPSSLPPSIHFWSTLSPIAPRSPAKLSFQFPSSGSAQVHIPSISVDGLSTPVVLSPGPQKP
How it was run: (§1)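 Sequencing on an Illumina NextSeq500 followed washing, crosslinking with 0.1% formaldehyde, proximity ligation (BsaI/T4 ligase, 1 h, 37 °C) and PCR amplification of pools that had been incubated for 30 min at room temperature with 200 nmole of a random double-stranded 16-mer DNA library in Tris/NaCl/DTT/glycerol buffer. Each pool held DNA-barcoded human transcription factors, expressed in yeast as GST fusions and captured on glutathione beads, plus a tag-only sample. Binding signal is a hexamer's read frequency for a factor divided by its frequency in the tag-only sample.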

[2] = target: T2, GABPA (Homo sapiens, UniProt Q06546 1-454)
T2 sequence: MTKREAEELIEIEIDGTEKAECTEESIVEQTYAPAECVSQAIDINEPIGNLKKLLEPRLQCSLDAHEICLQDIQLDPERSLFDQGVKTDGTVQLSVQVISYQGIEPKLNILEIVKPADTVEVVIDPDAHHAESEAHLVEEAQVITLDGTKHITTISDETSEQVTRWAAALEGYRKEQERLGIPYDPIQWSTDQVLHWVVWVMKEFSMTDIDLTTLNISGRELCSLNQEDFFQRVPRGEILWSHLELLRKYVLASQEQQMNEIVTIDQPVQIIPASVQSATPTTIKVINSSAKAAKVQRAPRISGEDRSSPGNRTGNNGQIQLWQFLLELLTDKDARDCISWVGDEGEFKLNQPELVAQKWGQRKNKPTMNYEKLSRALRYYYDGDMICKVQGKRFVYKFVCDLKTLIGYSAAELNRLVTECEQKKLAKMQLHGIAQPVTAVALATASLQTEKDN
How it was run: as §1

[3] = target: ELF1 (Homo sapiens, UniProt P32519 1-619)
Chain of ELF1 (P32519 whole entry): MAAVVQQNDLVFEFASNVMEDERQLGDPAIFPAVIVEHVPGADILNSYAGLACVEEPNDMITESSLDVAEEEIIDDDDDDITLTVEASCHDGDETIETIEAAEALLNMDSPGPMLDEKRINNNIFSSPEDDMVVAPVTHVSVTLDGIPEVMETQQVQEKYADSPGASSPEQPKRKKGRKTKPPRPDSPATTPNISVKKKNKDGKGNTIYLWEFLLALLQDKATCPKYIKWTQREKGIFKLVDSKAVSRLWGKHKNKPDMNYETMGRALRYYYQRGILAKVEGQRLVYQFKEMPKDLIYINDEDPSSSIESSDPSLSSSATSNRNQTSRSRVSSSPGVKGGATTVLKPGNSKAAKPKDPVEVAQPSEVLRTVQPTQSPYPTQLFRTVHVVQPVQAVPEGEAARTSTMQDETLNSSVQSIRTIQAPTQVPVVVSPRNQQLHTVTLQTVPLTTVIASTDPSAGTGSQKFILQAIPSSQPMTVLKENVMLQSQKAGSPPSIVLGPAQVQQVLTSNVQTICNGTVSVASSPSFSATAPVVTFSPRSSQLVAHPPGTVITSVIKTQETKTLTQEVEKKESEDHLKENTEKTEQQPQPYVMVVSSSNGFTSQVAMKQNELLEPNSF
How it was run: as §1

[4] = target: T3, EHF (Homo sapiens, UniProt Q9NZC4 1-300)
T3 sequence: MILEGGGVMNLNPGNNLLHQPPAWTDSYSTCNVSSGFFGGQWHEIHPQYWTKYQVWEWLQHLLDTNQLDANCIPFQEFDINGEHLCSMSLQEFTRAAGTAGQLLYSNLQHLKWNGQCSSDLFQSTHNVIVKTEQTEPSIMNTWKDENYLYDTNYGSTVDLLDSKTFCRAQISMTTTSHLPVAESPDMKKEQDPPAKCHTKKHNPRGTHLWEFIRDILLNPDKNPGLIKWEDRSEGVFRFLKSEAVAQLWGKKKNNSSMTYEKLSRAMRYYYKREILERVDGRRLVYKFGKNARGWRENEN
How it was run: as §1

[5] = target: SPIB (Homo sapiens, UniProt Q01892 1-262)
Chain of SPIB (Q01892 whole entry): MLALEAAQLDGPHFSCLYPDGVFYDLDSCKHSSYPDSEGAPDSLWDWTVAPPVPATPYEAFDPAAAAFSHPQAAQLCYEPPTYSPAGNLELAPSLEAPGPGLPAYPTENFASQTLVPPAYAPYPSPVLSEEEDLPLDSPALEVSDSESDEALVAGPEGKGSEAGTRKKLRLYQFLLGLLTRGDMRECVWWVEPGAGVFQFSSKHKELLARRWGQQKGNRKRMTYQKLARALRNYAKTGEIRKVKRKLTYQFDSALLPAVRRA
How it was run: as §1

[6] = target: T4, FEV (Homo sapiens, UniProt Q99581 1-238)
T4 sequence: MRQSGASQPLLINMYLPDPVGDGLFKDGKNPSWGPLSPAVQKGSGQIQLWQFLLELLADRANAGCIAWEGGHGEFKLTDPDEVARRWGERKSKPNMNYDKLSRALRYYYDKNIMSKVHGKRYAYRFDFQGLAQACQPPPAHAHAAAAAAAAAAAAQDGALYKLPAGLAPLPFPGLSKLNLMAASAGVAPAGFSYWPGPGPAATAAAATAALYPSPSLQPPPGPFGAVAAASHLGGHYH
How it was run: as §1

[7] = target: ETV5 (Homo sapiens, UniProt P41161 1-510)
Chain of ETV5 (P41161 whole entry): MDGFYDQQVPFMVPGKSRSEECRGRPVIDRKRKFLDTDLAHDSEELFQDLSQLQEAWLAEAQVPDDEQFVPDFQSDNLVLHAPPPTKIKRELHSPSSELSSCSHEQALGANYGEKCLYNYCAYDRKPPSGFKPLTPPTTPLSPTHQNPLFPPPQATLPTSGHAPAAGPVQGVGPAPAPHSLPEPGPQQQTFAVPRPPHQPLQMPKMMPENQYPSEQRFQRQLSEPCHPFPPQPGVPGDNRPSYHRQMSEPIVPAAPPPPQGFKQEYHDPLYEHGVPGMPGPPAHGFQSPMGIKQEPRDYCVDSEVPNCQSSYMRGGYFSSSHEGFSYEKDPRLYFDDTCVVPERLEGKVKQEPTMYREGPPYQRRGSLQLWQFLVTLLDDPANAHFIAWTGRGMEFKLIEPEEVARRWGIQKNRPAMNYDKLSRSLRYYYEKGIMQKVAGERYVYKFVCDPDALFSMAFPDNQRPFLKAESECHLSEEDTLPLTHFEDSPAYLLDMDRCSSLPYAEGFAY
How it was run: as §1

[8] = target: ELF4 (Homo sapiens, UniProt Q99607 1-663)
Chain of ELF4 (Q99607 whole entry): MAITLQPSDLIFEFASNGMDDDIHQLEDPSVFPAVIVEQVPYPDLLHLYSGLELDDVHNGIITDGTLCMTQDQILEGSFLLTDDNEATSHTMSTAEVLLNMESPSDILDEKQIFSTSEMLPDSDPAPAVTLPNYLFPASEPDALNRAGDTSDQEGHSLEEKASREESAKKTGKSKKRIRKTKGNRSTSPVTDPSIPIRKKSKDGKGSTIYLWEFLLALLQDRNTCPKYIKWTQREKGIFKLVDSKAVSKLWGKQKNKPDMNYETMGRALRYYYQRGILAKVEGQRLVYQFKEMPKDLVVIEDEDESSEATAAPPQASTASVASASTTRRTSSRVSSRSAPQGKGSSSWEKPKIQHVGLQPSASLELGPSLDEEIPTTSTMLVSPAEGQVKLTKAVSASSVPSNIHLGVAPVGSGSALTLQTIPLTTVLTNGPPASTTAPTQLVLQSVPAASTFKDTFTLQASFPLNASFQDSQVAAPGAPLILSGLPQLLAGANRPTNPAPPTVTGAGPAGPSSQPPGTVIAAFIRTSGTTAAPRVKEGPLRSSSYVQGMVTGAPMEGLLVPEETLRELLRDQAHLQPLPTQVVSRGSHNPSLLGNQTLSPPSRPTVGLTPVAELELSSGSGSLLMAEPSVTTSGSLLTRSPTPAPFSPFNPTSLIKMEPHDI
How it was run: as §1

[9] = target: T5, ELK4 (Homo sapiens, UniProt P28324-2 1-405)
T5 sequence: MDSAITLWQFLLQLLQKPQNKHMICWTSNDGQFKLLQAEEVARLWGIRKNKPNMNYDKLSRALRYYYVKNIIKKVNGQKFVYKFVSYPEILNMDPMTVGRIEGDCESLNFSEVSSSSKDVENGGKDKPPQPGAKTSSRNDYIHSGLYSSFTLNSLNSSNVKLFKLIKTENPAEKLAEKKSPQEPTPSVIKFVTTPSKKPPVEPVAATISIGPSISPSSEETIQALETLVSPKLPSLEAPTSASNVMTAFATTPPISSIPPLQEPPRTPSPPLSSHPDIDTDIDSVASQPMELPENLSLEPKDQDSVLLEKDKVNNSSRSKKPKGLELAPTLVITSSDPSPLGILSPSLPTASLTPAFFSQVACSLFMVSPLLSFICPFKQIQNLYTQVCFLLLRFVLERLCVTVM
How it was run: as §1

[10] = target: T6, ETV2 (Homo sapiens, UniProt O00321 1-342)
T6 sequence: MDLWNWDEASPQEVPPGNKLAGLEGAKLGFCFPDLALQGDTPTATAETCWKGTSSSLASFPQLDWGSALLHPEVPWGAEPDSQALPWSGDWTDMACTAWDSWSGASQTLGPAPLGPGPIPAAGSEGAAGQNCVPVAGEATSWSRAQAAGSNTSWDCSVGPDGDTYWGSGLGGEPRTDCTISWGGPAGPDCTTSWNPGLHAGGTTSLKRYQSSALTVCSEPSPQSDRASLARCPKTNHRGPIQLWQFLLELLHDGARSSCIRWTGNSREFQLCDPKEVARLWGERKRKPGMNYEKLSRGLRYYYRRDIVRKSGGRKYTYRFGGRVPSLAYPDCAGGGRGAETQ
How it was run: as §1

[11] = target: T7, ERF (Homo sapiens, UniProt P50548 1-548)
T7 sequence: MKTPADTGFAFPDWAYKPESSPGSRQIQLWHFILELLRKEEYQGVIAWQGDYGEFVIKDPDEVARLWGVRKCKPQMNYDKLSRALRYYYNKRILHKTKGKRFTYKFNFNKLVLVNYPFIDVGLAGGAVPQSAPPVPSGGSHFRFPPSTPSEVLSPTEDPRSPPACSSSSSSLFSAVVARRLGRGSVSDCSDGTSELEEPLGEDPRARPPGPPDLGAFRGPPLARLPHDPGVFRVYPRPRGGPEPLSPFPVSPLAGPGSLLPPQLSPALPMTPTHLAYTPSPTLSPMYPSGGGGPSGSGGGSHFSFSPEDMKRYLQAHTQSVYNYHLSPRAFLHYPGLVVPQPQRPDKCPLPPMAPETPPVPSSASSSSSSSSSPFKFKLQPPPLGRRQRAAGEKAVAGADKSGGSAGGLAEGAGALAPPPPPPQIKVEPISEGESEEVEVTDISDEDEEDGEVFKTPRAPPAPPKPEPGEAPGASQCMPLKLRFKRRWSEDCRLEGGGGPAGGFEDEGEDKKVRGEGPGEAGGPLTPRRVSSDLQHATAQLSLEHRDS
How it was run: as §1

[12] = target: T8, SPDEF (Homo sapiens, UniProt O95238 1-335)
T8 sequence: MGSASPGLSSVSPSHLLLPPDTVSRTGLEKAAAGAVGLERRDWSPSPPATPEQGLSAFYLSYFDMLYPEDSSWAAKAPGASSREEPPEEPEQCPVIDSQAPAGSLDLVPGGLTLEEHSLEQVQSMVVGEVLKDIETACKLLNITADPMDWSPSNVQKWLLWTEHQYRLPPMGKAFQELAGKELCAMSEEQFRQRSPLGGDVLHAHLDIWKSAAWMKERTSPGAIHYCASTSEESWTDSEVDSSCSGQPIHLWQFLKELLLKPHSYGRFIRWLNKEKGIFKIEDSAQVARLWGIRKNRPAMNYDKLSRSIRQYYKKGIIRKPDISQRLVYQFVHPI
How it was run: as §1

[13] = target: T9, ETV3 (Homo sapiens, UniProt P41162-2 1-143)
T9 sequence: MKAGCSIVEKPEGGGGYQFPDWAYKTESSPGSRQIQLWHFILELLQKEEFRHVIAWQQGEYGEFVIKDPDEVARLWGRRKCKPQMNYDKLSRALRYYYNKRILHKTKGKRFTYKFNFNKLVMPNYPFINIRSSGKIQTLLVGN
How it was run: as §1

[14] = target: ETV6 (Homo sapiens, UniProt P41212 1-452)
Chain of ETV6 (P41212 whole entry): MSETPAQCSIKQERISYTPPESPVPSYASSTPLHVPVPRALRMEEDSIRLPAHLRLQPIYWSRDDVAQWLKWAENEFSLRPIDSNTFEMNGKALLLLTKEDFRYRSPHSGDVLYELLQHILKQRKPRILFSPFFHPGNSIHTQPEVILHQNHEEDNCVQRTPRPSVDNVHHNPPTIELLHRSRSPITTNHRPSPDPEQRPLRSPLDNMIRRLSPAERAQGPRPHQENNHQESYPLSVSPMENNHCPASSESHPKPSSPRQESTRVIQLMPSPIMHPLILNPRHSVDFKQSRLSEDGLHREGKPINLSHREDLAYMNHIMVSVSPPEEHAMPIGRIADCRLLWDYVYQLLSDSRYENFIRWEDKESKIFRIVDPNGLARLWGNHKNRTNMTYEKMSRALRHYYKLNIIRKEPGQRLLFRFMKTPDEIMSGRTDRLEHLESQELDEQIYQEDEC
How it was run: as §1

## ACCAAA
[1]
  binding signal: 1.05 fold enrichment (6-mer frequency, TF over GST control)
[2]
  binding signal: 1.01 fold enrichment (6-mer frequency, TF over GST control)
[3]
  binding signal: 1.04 fold enrichment (6-mer frequency, TF over GST control)
[4]
  binding signal: 1.07 fold enrichment (6-mer frequency, TF over GST control)
[5]
  binding signal: 1.03 fold enrichment (6-mer frequency, TF over GST control)
[6]
  binding signal: 1.07 fold enrichment (6-mer frequency, TF over GST control)
[7]
  binding signal: 1.03 fold enrichment (6-mer frequency, TF over GST control)
[8]
  binding signal: 1.1 fold enrichment (6-mer frequency, TF over GST control)
[9]
  binding signal: 1.02 fold enrichment (6-mer frequency, TF over GST control)
[10]
  binding signal: 1.14 fold enrichment (6-mer frequency, TF over GST control)
[11]
  binding signal: 1.03 fold enrichment (6-mer frequency, TF over GST control)
[12]
  binding signal: 1.04 fold enrichment (6-mer frequency, TF over GST control)
[13]
  binding signal: 1.02 fold enrichment (6-mer frequency, TF over GST control)
[14]
  binding signal: 1.03 fold enrichment (6-mer frequency, TF over GST control)
